GAA glycogen mod – qHTS Assay for Inhibitors and Activators of Human alpha-Glucosidase Cleavage of Glycogen; Lysosomal alpha-glucosidase (Homo sapiens), P10253; recombinant GAA, glycogen substrate, Amplex Red glucose oxidase fluorescence; Potency, µM (top dose mostly 76.4 µM), for inactives: top-dose activity change, negative = inhibition, hits mostly inhibitors; 0.38% of 300,000 active; AID 2100, 2009;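 further: potency means the concentration at half of the fitted maximal effect; 0% = full enzyme reaction and -100% = no-enzyme basal signal; the screen sought inhibitors and activators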
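Recombinant human alpha-glucosidase (4 nM final) hydrolysed bovine liver glycogen (30 ug) for 40 min at 37 C in pH 5.0 citrate/phosphate with 0.01% Tween-20. Released glucose detected by glucose oxidase/Amplex Red, Ex 573/Em 610 nm. Compounds up to 77 uM; AC50 from Hill fits.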
aGal spleen mod – qHTS Assay for Inhibitors and Activators of Human alpha-Galactosidase From Spleen Homogenate; Alpha-galactosidase A (Homo sapiens), P06280; human spleen homogenate, 4MU-alpha-Gal fluorescence, 40 min; Potency, µM (titrated, usually from 80 µM), for the others: at the top dose activity change, negative = inhibition, actives largely listed as inhibitors; 0.008% of 240,000 active; AID 2107, 2009;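 further: potency means the concentration at half of the fitted maximal effect; 0% = enzyme with vehicle and -100% = no enzyme basal signal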
Target sequence (P06280 32-429 limits assumed): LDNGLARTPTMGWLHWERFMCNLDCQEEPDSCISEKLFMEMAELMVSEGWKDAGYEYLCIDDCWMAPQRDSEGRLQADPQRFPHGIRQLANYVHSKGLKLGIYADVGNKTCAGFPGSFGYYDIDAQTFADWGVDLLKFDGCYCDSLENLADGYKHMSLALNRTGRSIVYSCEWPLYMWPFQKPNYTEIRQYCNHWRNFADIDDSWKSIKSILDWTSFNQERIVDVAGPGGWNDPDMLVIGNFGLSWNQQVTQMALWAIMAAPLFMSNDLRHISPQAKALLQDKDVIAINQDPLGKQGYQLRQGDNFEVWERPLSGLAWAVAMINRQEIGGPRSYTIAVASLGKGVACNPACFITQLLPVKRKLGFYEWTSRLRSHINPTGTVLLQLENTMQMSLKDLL
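qHTS titration in buffer at pH 5.0. Alpha-galactosidase activity in spleen homogenate was measured via 4-methylumbelliferone release from 1 mM fluorogenic substrate after 40 min at 37C and a pH 10 stop. AC50 came from Hill fits of control-normalized data.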
GAA inh – qHTS Assay for Inhibitors of Human alpha-Glucosidase as a Potential Chaperone Treatment of Pompe Disease. Lysosomal alpha-glucosidase (Homo sapiens), P10253. purified human GAA, 4-MU-alpha-glucoside fluorescence. Potency, µM (series often up to 76.9 µM), for the others: at the highest dose activity change, negative = inhibition, hits mostly inhibitors. 0.005% of 200,000 active. AID 1466, 2008;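 further: potency means the concentration at half of the fitted maximal effect; plate controls were uninhibited enzyme wells for no effect and no-enzyme background for full effect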
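qHTS format, compound range up to 77 uM. Human lysosomal enzyme at 4 nM, 400 uM 4-MU glucoside substrate, pH 5.0, 20 min room temperature; fluorescence after alkaline stop gives activity normalized to controls.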
aGlu spleen mod – qHTS Assay for Inhibitors and Activators of Human alpha-Glucosidase From Spleen Homogenate; Lysosomal alpha-glucosidase (Homo sapiens), P10253; human spleen homogenate, 4-MU-alpha-glucoside fluorescence; Potency, µM (series often up to 79.9 µM), for inactives: at the highest dose activity change, negative = inhibition, hits mostly inhibitors; 0.006% of 240,000 active; AID 2112, 2009;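 further: potency means the concentration at half of the fitted maximal effect; 0% = enzyme with vehicle and -100% = no enzyme basal signal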
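Human spleen homogenate (1 ug) incubated with compounds and 1 mM 4-methylumbelliferyl-alpha-D-glucopyranoside in pH 5.0 citrate/phosphate buffer, 37 C, 40 min. Stopped at pH 10; 4-MU fluorescence (Ex 365/Em 440 nm); AC50 by Hill fit.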
GLA inh pH 4.5 – qHTS Assay for Inhibitors of Human alpha-Galactosidase at pH 4.5 | Alpha-galactosidase A (Homo sapiens), P06280 | purified enzyme, 4-MU-alpha-Gal fluorescence, pH 4.5 | activity change, negative = inhibition, % at 105 µM | 230,000 tested, under 10 active;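 further: 0% = full activity with enzyme and -100% = basal without enzyme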
N370S GC – qHTS Assay for Inhibitors and Activators of N370S glucocerebrosidase as a Potential Chaperone Treatment of Gaucher Disease | Lysosomal acid glucosylceramidase (Homo sapiens), P04062 | N370S GC spleen homogenate, 4MU-glucoside fluorescence | Potency, µM (top dose mostly 59.4 µM), for inactives: top-dose activity change, negative = inhibition, most hits filed as inhibitors | 0.092% of 330,000 active | AID 2101, 2009;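 further: potency means the concentration at half of the fitted maximal effect; 0% = full enzyme activity and -100% = no enzyme basal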
The depositor's hits bear a star; ? = inconclusive; / = no result shown; [ ] = remark or other dose. Compounds with a hit are over-represented: about 0.43% of the library has one in this group of screens. The call rests on the fitted dose curve; in most records, active means well fitted curve in the direction sought with a large enough effect; inconclusive means small, poorly fitted or top-dose-only effect, or another doubt; inactive means no such curve, though single readings can be large; an effect the other way counts as inactive or inconclusive.

SMILES | GAA glycogen mod | aGal spleen mod | GAA inh | aGlu spleen mod | GLA inh pH 4.5 | N370S GC
Cc1oc2c(O)c(O)ccc2c(=O)c1-c1cnn(-c2ccccc2)c1 | 5.6µM* | 10% | -15% | -13% | 2 | 7%
C[C@H](CC[C@@H]1OC1(C)C)C1CC[C@H]2[C@@H]3CC=C4C[C@@H](O)CC[C@]4(C)[C@H]3CC[C@]12C (some centres undefined) | / | 3% | / | 2% | / | 4%
CO[C@@H]1COC(=O)[C@H]2CCCN2C(=O)C/C=C\[C@@H](C)[C@H](OC)COC(=O)[C@H]2CCCN2C(=O)C/C=C\[C@H]1C | / | 7%[17.5 µM] | / | 1%[17.4 µM] | / | 2%[12.8 µM]
C/C=C/c1cc(CN2CCN(c3ccc(OC)cc3)CC2)c(O)c(OC)c1 | 14µM* | -2% | -3% | -2% | -5 | 15%
Cc1ccc2[nH]c(=O)c(-c3nc4cc(C)ccn4c3NCc3ccco3)cc2c1 | 9.9µM* | -2% | ? | 6% | -11 | -11%
COc1cc(SC)ccc1C(=O)N1CCN(c2ccccc2)CC1 | -12% | 4% | 13% | -3% | 0 | -3%
Cc1ccccc1N=C1NC(=O)CC(c2ccccc2)S1 (centres undefined) | 11µM* | -5% | 1% | 6% | -5 | -5%
Cc1ccc(-c2nnc3c4ccccc4c(C)nn23)cc1NC(=O)CN1CCOCC1 | 1% | 6% | -4% | 3% | 5 | 5%
Cc1ccc(OCCC(=O)N2CCN(c3ccc(O)cc3)CC2)cc1 | 13µM* | 0% | / | -10% | -6 | -2%
C[C@@H](c1ccccc1)N1C(=O)[C@H]2[C@H]3[C@H](O)[C@H](O)C/C(=N/OCc4ccccc4)[C@@H]3CC[C@@H]2C1=O | / | -1%[17.5 µM] | / | 2%[17.4 µM] | / | -3%[12.8 µM]
Cc1cccc(CNc2ccnc(-c3ccccc3Cl)n2)c1 | / | -1% | / | -7% | / | 7.1µM*
O=S(=O)(c1ccc(Cl)cc1)N1CCN(c2nc(-c3cccs3)nc3ccccc23)CC1 | -7% | 10% | ? | 5% | -9 | 0.45µM*
C=C(C)c1cccc(C(C)(C)NC(=O)Nc2cccnc2)c1 | -1%[76.3 µM] | / | / | / | / | 22µM*
Cc1ccn2c(Nc3ccc4c(c3)OCO4)c(-c3ccc(C)o3)nc2c1 | 4µM* | / | / | / | / | /
O=C(Nc1ccc(N2CCOCC2)cc1)NC1CCCCC1 | ? | -10% | 1% | -3% | 0 | 3%
CN[C@H]1CCc2cc(OC)c(OC)c(OC)c2-c2ccc(N[C@@H]3CCCCNC3=O)c(=O)cc21 | / | 5% | / | 2% | 1 | -15%
COC(=O)c1cc(O)c(OCc2ccccc2)c(O)c1 | -25% | 4% | -3% | -15% | -5 | -2%
Cc1cc(C)c2ccc3c(C)c(C)nc3c2[nH]1 | 7% | -5% | ? | / | -10 | 7.1µM*
CCc1nnc(N/N=C/c2c(F)cccc2Cl)n1N | -9%[76.3 µM] | / | / | / | / | -2%
COc1cccc(NC(=S)NNC(=O)C(C)n2nc(C)c([N+](=O)[O-])c2C)c1 (centres undefined) | 10µM* | 15% | 0% | 9% | 3 | 15%
COc1cc(/C=N/Nc2ccccn2)cc(OC)c1O | 18µM* | -8% | -6% | -9% | -12 | 19%
Cc1ccc(-c2nnc3c4ccccc4c(C)nn23)cc1S(=O)(=O)N1CCN(CCO)CC1 | 4% | 3% | -4% | -10% | 7 | 16µM*
C=CCn1c(-c2cc(-c3ccccc3)sc2N)n[nH]c1=S | 22µM* | 9% | -1% | 1% | -3 | 2%
